PubChem BioAssay (Tox21)
Values joined by “and” are separate entries in the source; they are usually repeats but may differ in a detail not shown here. Equal entries are not always repeated. Records with an inconclusive call do not appear. Active and inactive are the calls of the source. Unless noted, calls follow the shape of the dose curve; as a rule, active = well fitted curve in the direction sought with a large enough effect in the repeat runs; inconclusive = weak or mixed curves; inactive = no such curve, though single readings can be large; an effect the other way counts as inactive or inconclusive.

Legend:
[1] = qHTS assay to identify small molecule agonists of H2AX (AID 1224845; active = well fitted activation curve with a large enough effect in the signal ratio in the repeat runs, not every such curve was filed as active; the % refers to the signal ratio; also: potency is read from the fitted curve at half-maximal effect)
How it was run: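 Wild-type CHO-K1 cells plated overnight, then exposed 3 hr at 37C to compounds at 15 concentrations (0.76% DMSO). Lysed, then HTRF anti-pH2AX(S139)-cryptate/anti-H2AX-d2 detection after 24 hr at room temperature; emissions 665 and 620 nm.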

[2] = qHTS assay to identify small molecule agonists of H2AX - cell viability counter screen (AID 1224847; calls by dose curve; also: nearly all actives have a fitted effect of over 30% in size; also: potency is read from the fitted curve at half-maximal effect)
How it was run: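 Wild-type CHO-K1 cells (10% FBS medium) were plated overnight at 37C, exposed to compounds at 15 concentrations for 3 hr at 37C (0.76% DMSO final), and viability was read as CellTiter-Glo luminescence after 30 min at room temperature.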

[3] = qHTS assay to identify small molecule antagonists of the estrogen related receptor (ERR) signaling pathway from Tox21 library (AID 1224848); also: nearly all actives have a fitted effect of over 50% in size; also: potency is read from the fitted curve at half-maximal effect
How it was run: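 Cells: ERR line, 2,000/well; 6 h preincubation 37 C/5% CO2. Cpd in DMSO via pin tool; 18 h, 37 C. ONE-Glo, 30 min RT, luminescence.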

[4] = qHTS assay to identify small molecule agonists of the estrogen related receptor (ERR) signaling pathway from Tox21 library (AID 1224849; calls by dose curve; also: nearly all actives have a fitted effect of over 15% in size); settings: ERR reporter cell line, ONE-Glo luciferase, 18 h; at 92.4 µM (top of the series) unless noted
How it was run: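 Agonist signal is luciferase luminescence from an ERR reporter cell line treated 18 h at 37 C with DMSO-dissolved compounds, read 30 min after ONE-Glo addition at room temperature.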

[5] = qHTS RealTime-Glo MT Cell Viability Assay in HepG2 cells - 24 hour (AID 1224867); also: nearly all actives have a fitted effect of over 50% in size; also: potency is read from the fitted curve at half-maximal effect
How it was run: (§1)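 Cells + NanoLuc/prosubstrate dispensed (600 cells/well) → 5 h at 37 C/5% CO2 → compounds in DMSO transferred → 40 h incubation at 37 C, luminescence read at 0, 8, 16, 24, 32, 40 h.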

[6] = qHTS RealTime-Glo MT Cell Viability Assay in HEK293 cells - 32 hour (AID 1224868); also: nearly all actives have a fitted effect of over 50% in size; also: potency is read from the fitted curve at half-maximal effect
How it was run: (§2)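 Tox21 10K qHTS, HEK293, 600 cells/well, RealTime-Glo reagent co-dispensed with cells; 5 h preincubation, compound by pintool, 37 C, luminescence at 0–40 h.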

[7] = A CellTox Green Cytotoxicity Assay to monitor cytotoxicity in HEK293 cells - 0 hour (AID 1224869); also: nearly all actives have a fitted effect of over 50% in size
How it was run: (§3)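 Cytotoxicity was tracked continuously in HEK293 cells by a DNA-binding dye excluded from viable cells. Compounds were transferred in DMSO 5 h after seeding; fluorescence was recorded at intervals up to 40 h.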

[8] = qHTS RealTime-Glo MT Cell Viability Assay in HepG2 cells - 40 hour (AID 1224870); also: nearly all actives have a fitted effect of over 50% in size; also: potency is read from the fitted curve at half-maximal effect
How it was run: (§4)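 HepG2 cells mixed with RealTime-Glo MT reagents (NanoLuc plus cell-permeant prosubstrate) were seeded at 600 cells/well, incubated 5 h at 37 C/5% CO2, then pinned with compounds in DMSO; nonlytic luminescence tracked viability during 40 h treatment.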

[9] = A CellTox Green Cytotoxicity Assay to monitor cytotoxicity in HEK293 cells - 40 hour (AID 1224871); also: nearly all actives have a fitted effect of over 45% in size; also: potency is read from the fitted curve at half-maximal effect
How it was run: as §3

[10] = qHTS RealTime-Glo MT Cell Viability Assay in HEK293 cells - 16 hour (AID 1224872); also: nearly all actives have a fitted effect of over 50% in size; also: potency is read from the fitted curve at half-maximal effect
How it was run: as §2

[11] = qHTS RealTime-Glo MT Cell Viability Assay in HepG2 cells - 8 hour (AID 1224873); also: nearly all actives have a fitted effect of over 55% in size; also: potency is read from the fitted curve at half-maximal effect
How it was run: as §4

[12] = qHTS RealTime-Glo MT Cell Viability Assay in HEK293 cells - 40 hour (AID 1224874); settings: RealTime-Glo luminescence; max response: stronger effect = lower value; also: nearly all actives have a fitted effect of over 50% in size; also: potency is read from the fitted curve at half-maximal effect
How it was run: (§5)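 Nonlytic bioluminescent viability monitoring. HEK293 at 600 cells/well with reagent; 5 h settle; compound transfer by pintool; plates held at 37 C and read at set time points.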

[13] = A CellTox Green Cytotoxicity Assay to monitor cytotoxicity in HEK293 cells - 24 hour (AID 1224875); also: nearly all actives have a fitted effect of over 45% in size; also: potency is read from the fitted curve at half-maximal effect
How it was run: as §3

[14] = A CellTox Green Cytotoxicity Assay to monitor cytotoxicity in HepG2 cells - 16 hour (AID 1224876); also: nearly all actives have a fitted effect of over 45% in size; also: potency is read from the fitted curve at half-maximal effect
How it was run: (§6)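 Real-time, homogeneous cytotoxicity readout: dead-cell DNA staining by CellTox Green in HepG2 monolayers, fluorescence measured at timed intervals up to 40 h of continuous compound exposure.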

[15] = qHTS RealTime-Glo MT Cell Viability Assay in HepG2 cells - 32 hour (AID 1224877); also: nearly all actives have a fitted effect of over 55% in size; also: potency is read from the fitted curve at half-maximal effect
How it was run: as §1

[16] = qHTS RealTime-Glo MT Cell Viability Assay in HEK293 cells - 0 hour (AID 1224880); also: nearly all actives have a fitted effect of over 45% in size; also: potency is read from the fitted curve at half-maximal effect
How it was run: as §5

[17] = A CellTox Green Cytotoxicity Assay to monitor cytotoxicity in HepG2 cells - 24 hour (AID 1224878); also: nearly all actives have a fitted effect of over 45% in size; also: potency is read from the fitted curve at half-maximal effect
How it was run: as §6

[18] = A CellTox Green Cytotoxicity Assay to monitor cytotoxicity in HepG2 cells - 40 hour (AID 1224879); also: nearly all actives have a fitted effect of over 40% in size; also: potency is read from the fitted curve at half-maximal effect
How it was run: as §6

[19] = A CellTox Green Cytotoxicity Assay to monitor cytotoxicity in HEK293 cells - 32 hour (AID 1224881); also: nearly all actives have a fitted effect of over 40% in size; also: potency is read from the fitted curve at half-maximal effect
How it was run: as §3
% is scaled to controls: 0 for no effect and ±100 for the full control effect.

O=C(Nc1cccc(Cl)c1)OCC#CCCl
active: Potency [1] 113 µM | Potency [3] 30.6 µM | Potency [5] 49 µM | Potency [6] 49 µM | Potency [8] 49 µM | Potency [9] 43.6 µM | Potency [10] 54.9 µM | Potency [11] 43.6 µM | Potency [12] 49 µM | Potency [15] 43.6 µM
inactive: Potency [2] | activity change, positive = activation [4] -74.2% | Potency [7] | Potency [13] | Potency [14] | Potency [16]

CCCCCCCCCCCCCCCCCC[N+](C)(C)Cc1ccccc1
active: Potency [2] 45.4 µM | Potency [3] 19.5 µM | Potency [5] 49.5 µM | Potency [6] 2.78 µM | Potency [8] 22.1 µM | Potency [9] 19.7 µM | Potency [10] 17.5 µM | Potency [11] 49.5 µM | Potency [12] 1.75 µM | Potency [13] 24.8 µM | Potency [14] 44.1 µM | Potency [15] 35 µM | Potency [17] 24.8 µM | Potency [18] 19.7 µM | Potency [19] 24.8 µM
inactive: Potency [1] | activity change, positive = activation [4] -81% | Potency [7] | Potency [16]

CC(C)(C)NC(=O)[C@@H]1C[C@@H]2CCCC[C@@H]2CN1C[C@@H](O)[C@H](Cc1ccccc1)NC(=O)[C@H](CC(N)=O)NC(=O)c1ccc2ccccc2n1
inactive: activity change, positive = activation [4] -72.5% | Potency [7] | Potency [16]
active: Potency [1] 51.2 µM | Potency [2] 51.2 µM | Potency [3] 19.6 µM | Potency [5] 55.7 µM | Potency [6] 19.7 µM | Potency [9] 55.7 µM | Potency [10] 24.9 µM | Potency [12] 17.6 µM | Potency [17] 55.7 µM | Potency [18] 49.6 µM

COc1cc(-c2ccc(N=C=O)c(OC)c2)ccc1N=C=O
inactive: Potency [1] | Potency [2] | Potency [3] | activity change, positive = activation [4] -0.106% [at 42.5 µM] | Potency [5] | Potency [6] | Potency [7] | Potency [8] | Potency [9] | Potency [10] | Potency [11] | max response [12] -10% | Potency [13] | Potency [14] | Potency [15] | Potency [17] | Potency [18] | Potency [16] | Potency [19]

O=c1[nH]sc2cc(Cl)ccc12
active: Potency [3] 0.106 µM | Potency [5] 26.8 µM
inactive: Potency [1] | Potency [2] | activity change, positive = activation [4] -42.9% [at 42.5 µM] | Potency [6] | Potency [7] | Potency [9] | Potency [13] | Potency [16] | Potency [19]

CCCCCCCC/C=C/CCCCCCCC1=NCCN1CCO
inactive: Potency [1] | activity change, positive = activation [4] -79.9% | Potency [7]
active: Potency [2] 101 µM | Potency [3] 54.5 µM | Potency [5] 17.4 µM | Potency [6] 19.5 µM | Potency [8] 17.4 µM | Potency [9] 30.9 µM | Potency [10] 21.9 µM | Potency [11] 43.6 µM | Potency [12] 19.5 µM | Potency [13] 24.5 µM | Potency [14] 21.9 µM | Potency [15] 15.5 µM | Potency [18] 12.3 µM | Potency [19] 24.5 µM

Cc1cc(O)c(C(C)(C)C)cc1C(C)(C)C
inactive: activity change, positive = activation [4] -68.9% | Potency [7]
active: Potency [1] 89.8 µM | Potency [2] 50.5 µM | Potency [3] 61.1 µM | Potency [5] 43.6 µM | Potency [6] 17.4 µM | Potency [9] 24.5 µM | Potency [10] 19.5 µM | Potency [11] 38.9 µM | Potency [13] 24.5 µM | Potency [17] 21.9 µM | Potency [18] 24.5 µM | Potency [19] 24.5 µM

Cc1[nH]cnc1C[C@H]1CCc2c(C)c3ccccc3n2C1=O
active: Potency [2] 87.6 µM | Potency [3] 26.6 µM | Potency [5] 38 µM | Potency [6] 23.9 µM | Potency [8] 42.6 µM | Potency [9] 47.8 µM | Potency [12] 23.9 µM | Potency [13] 47.8 µM | Potency [14] 38 µM | Potency [17] 38 µM | Potency [18] 33.8 µM | Potency [19] 47.8 µM
inactive: Potency [1] | activity change, positive = activation [4] -63.7% | Potency [7] | Potency [16]

C=C(C)C(=O)OCC(O)COc1ccc(C(C)(C)c2ccc(OCC(O)COC(=O)C(=C)C)cc2)cc1 (configuration not stated)
active: Potency [2] 35.7 µM | Potency [3] 27.3 µM | Potency [5] 19.5 µM | Potency [6] 12.3 µM | Potency [10] 9.77 µM | Potency [11] 19.5 µM | Potency [12] 13.8 µM | Potency [15] 21.9 µM | Potency [18] 43.6 µM
inactive: Potency [1] | activity change, positive = activation [4] -80.3% | Potency [7] | Potency [13] | Potency [17] | Potency [16] | Potency [19]

CCCC1O[C@@H]2C[C@H]3[C@@H]4CCC5=CC(=O)C=C[C@]5(C)[C@H]4[C@@H](O)C[C@]3(C)[C@]2(C(=O)CO)O1 (some centres not stated)
inactive: Potency [1] | Potency [2] | activity change, positive = activation [4] -61.9% and -49.1% | Potency [5] | Potency [7] | Potency [8] | Potency [9] | Potency [11] | Potency [13] | Potency [14] | Potency [17] | Potency [19]
active: Potency [3] 27.3 µM and 34.4 µM | Potency [6] 24.6 µM and 43.6 µM | Potency [12] 24.6 µM and 43.6 µM | Potency [18] 49 µM | Potency [16] 30.9 µM

O=C1C=CC(=O)N1
active: Potency [1] 14.6 µM | Potency [2] 82.2 µM | Potency [5] 22.5 µM | Potency [6] 12.6 µM | Potency [8] 22.5 µM | Potency [9] 17.8 µM | Potency [10] 15.9 µM | Potency [11] 44.8 µM | Potency [12] 11.3 µM | Potency [13] 20 µM | Potency [14] 25.2 µM | Potency [15] 22.5 µM | Potency [17] 20 µM | Potency [18] 17.8 µM | Potency [19] 17.8 µM
inactive: Potency [3] | activity change, positive = activation [4] -71.7% | Potency [7] | Potency [16]
